According to ChEMBL document CHEMBL1961873, “Compounds: GSK PKIS; Assays: Nanosyn kinase panel” (2012):

Tests used:
[1] = target: Tyrosine-protein kinase Fer (Homo sapiens) (UniProt P16591); settings: at 1 µM
[2] = target: Tyrosine-protein kinase Fes/Fps (Homo sapiens) (UniProt P07332); settings: at 0.1 µM
[3] = target: Tyrosine-protein kinase Fes/Fps (Homo sapiens) (UniProt P07332); settings: at 1 µM
[4] = target: Fibroblast growth factor receptor 1 (Homo sapiens) (UniProt P11362); settings: at 0.1 µM
[5] = target: Fibroblast growth factor receptor 1 (Homo sapiens) (UniProt P11362); settings: at 1 µM
[6] = target: Fibroblast growth factor receptor 2 (Homo sapiens) (UniProt P21802); settings: at 0.1 µM
[7] = target: Fibroblast growth factor receptor 2 (Homo sapiens) (UniProt P21802); settings: at 1 µM
[8] = target: Fibroblast growth factor receptor 3 (Homo sapiens) (UniProt P22607); settings: at 0.1 µM
Sequence of Fibroblast growth factor receptor 3 (Homo sapiens) (P22607 23-806 limits assumed): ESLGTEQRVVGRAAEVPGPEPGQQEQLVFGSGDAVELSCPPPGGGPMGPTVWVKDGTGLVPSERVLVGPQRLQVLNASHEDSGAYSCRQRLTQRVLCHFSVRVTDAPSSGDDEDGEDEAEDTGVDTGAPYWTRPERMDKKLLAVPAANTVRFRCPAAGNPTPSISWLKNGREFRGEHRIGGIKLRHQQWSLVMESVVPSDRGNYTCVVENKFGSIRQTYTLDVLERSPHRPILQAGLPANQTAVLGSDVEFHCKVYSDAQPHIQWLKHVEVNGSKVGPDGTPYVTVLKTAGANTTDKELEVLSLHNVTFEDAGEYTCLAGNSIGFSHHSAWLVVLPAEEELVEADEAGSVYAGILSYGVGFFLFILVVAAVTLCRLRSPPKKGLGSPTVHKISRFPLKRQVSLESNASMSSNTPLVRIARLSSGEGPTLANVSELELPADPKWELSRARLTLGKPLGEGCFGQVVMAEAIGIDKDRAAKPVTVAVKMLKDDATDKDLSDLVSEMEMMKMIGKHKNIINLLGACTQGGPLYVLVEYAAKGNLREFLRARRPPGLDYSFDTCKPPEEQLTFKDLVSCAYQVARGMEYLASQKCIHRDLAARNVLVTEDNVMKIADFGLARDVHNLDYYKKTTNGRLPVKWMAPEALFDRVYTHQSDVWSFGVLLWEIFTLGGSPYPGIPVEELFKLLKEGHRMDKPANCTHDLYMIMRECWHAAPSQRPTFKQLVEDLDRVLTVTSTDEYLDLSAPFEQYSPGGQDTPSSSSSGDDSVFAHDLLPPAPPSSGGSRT

[9] = target: Fibroblast growth factor receptor 3 (Homo sapiens) (UniProt P22607); settings: at 1 µM
[10] = target: Fibroblast growth factor receptor 4 (Homo sapiens) (UniProt P22455); settings: at 0.1 µM
Sequence of Fibroblast growth factor receptor 4 (Homo sapiens) (P22455 22-802 limits assumed): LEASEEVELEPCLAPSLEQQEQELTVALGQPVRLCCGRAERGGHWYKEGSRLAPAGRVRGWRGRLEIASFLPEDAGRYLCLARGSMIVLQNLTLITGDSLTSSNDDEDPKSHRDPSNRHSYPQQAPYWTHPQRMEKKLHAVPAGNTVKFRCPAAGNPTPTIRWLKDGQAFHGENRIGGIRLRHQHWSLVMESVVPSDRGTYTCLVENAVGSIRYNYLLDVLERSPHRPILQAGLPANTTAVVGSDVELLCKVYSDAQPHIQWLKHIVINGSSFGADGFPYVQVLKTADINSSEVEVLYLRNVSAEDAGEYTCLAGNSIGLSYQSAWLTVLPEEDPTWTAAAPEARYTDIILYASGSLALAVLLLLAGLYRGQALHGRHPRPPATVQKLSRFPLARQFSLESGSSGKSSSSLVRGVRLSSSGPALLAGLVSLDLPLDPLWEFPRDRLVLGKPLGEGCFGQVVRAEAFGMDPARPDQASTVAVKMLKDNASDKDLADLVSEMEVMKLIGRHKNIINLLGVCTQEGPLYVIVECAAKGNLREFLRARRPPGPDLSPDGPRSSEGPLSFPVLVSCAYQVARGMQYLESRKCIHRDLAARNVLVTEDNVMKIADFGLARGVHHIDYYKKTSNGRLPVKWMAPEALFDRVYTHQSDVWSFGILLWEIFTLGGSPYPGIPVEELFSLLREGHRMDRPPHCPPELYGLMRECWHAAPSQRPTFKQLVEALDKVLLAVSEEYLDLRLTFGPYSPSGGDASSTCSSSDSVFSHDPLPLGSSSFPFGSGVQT

[11] = target: Fibroblast growth factor receptor 4 (Homo sapiens) (UniProt P22455); settings: at 1 µM
[12] = target: Tyrosine-protein kinase Fgr (Homo sapiens) (UniProt P09769); settings: at 0.1 µM
[13] = target: Tyrosine-protein kinase Fgr (Homo sapiens) (UniProt P09769); settings: at 1 µM
[14] = target: Vascular endothelial growth factor receptor 1 (Homo sapiens) (UniProt P17948); settings: at 0.1 µM
Sequence of Vascular endothelial growth factor receptor 1 (Homo sapiens) (P17948 whole entry): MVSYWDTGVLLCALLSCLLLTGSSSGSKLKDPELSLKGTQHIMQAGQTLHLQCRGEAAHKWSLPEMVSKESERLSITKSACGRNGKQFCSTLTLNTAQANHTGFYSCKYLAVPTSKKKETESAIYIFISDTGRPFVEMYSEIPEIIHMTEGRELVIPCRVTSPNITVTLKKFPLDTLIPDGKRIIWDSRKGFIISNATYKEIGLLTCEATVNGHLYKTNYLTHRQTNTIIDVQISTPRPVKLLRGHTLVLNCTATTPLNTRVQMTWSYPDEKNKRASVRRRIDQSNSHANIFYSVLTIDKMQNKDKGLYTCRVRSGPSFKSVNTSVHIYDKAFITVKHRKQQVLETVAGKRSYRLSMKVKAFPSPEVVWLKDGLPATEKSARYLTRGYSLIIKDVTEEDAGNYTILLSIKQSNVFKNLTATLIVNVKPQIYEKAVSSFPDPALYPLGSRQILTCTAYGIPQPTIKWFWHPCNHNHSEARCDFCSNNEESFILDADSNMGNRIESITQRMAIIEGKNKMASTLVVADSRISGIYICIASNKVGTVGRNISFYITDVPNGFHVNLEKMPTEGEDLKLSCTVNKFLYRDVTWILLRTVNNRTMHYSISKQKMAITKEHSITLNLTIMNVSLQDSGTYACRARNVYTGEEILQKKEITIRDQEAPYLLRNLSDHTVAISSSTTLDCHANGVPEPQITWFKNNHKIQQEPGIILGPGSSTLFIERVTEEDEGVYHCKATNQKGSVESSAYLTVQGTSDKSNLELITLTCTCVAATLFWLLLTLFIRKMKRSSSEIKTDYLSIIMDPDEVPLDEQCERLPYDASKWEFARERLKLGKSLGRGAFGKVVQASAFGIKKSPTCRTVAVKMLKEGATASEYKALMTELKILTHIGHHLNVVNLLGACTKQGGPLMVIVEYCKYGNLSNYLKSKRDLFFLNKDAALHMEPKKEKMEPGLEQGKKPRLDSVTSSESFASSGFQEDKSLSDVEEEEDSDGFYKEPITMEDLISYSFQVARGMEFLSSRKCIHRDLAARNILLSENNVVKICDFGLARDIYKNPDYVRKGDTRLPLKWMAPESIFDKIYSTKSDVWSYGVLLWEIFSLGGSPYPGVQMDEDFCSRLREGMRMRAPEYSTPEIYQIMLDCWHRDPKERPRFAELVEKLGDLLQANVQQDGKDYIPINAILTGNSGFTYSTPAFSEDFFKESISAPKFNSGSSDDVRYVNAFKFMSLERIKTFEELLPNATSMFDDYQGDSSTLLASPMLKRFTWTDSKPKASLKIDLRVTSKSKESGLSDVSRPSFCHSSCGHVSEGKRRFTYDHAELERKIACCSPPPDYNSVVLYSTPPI

[15] = target: Vascular endothelial growth factor receptor 1 (Homo sapiens) (UniProt P17948); settings: at 1 µM
[16] = target: Receptor-type tyrosine-protein kinase FLT3 (Homo sapiens) (UniProt P36888); settings: at 0.1 µM
[17] = target: Receptor-type tyrosine-protein kinase FLT3 (Homo sapiens) (UniProt P36888); settings: at 1 µM
[18] = tested on: T1, Receptor-type tyrosine-protein kinase FLT3 (Homo sapiens), P36888 [D835Y]; settings: at 0.1 µM
T1 sequence (whole entry): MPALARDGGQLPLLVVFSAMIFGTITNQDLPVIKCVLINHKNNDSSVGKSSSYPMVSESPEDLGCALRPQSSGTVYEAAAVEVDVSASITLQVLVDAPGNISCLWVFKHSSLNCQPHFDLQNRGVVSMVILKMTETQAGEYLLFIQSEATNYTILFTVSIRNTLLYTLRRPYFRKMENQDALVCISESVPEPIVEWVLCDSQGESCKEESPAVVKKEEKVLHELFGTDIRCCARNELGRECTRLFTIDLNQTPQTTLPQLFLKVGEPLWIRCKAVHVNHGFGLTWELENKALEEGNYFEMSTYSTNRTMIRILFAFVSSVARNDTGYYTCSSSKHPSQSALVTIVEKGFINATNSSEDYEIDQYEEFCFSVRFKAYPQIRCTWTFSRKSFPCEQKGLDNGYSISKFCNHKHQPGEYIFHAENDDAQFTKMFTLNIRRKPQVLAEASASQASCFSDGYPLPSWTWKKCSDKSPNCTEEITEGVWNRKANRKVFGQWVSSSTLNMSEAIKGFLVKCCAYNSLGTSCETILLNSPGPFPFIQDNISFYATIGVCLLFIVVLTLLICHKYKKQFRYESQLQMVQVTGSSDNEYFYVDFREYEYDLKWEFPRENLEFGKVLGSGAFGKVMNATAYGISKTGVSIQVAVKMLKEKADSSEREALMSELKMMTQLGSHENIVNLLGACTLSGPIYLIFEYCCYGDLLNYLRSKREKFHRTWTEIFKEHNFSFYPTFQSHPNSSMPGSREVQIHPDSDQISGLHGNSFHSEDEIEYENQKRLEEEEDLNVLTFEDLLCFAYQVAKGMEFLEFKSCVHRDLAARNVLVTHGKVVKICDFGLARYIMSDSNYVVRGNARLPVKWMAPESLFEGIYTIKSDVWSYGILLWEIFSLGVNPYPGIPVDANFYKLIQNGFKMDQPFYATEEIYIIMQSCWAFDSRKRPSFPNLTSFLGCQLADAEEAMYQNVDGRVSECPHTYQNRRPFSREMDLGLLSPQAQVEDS

[19] = target: Non-receptor tyrosine-protein kinase TYK2 (Homo sapiens) (UniProt P29597); settings: at 1 µM;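 note: values are mean percent inhibition of TYK2 kinase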
Sequence of Non-receptor tyrosine-protein kinase TYK2 (Homo sapiens) (P29597 whole entry): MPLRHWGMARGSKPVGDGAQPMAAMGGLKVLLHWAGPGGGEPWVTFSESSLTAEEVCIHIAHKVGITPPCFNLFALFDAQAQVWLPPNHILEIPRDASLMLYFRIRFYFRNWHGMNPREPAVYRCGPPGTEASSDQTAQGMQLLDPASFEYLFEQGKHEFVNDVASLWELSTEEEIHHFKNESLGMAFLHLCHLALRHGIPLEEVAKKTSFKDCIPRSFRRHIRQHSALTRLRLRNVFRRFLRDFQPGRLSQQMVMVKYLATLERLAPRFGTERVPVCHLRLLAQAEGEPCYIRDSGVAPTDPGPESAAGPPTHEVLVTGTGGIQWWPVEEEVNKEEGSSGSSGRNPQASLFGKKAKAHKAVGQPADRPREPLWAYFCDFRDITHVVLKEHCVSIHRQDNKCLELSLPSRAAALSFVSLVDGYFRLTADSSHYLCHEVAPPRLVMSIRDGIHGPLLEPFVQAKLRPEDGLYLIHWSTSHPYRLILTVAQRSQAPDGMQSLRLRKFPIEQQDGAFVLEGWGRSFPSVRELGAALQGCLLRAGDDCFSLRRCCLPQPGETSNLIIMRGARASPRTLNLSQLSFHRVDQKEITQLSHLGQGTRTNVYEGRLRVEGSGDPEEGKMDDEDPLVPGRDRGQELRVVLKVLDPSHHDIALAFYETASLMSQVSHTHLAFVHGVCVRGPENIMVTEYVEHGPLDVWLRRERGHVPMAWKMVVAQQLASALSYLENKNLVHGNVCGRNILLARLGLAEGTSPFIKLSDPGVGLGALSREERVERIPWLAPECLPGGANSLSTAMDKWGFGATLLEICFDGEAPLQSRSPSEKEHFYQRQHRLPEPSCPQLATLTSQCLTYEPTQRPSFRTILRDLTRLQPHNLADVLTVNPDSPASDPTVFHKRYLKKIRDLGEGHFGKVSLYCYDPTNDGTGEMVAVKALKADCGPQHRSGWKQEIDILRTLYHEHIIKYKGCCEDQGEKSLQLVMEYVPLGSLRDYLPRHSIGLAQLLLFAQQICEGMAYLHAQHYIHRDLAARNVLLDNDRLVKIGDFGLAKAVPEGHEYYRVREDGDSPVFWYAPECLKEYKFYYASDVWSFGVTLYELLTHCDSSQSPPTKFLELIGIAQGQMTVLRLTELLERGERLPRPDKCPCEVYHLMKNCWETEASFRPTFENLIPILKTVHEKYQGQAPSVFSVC

[20] = target: T2, Tyrosine-protein kinase receptor TYRO3 (Homo sapiens) (UniProt Q06418); settings: at 0.1 µM;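 note: reported percentages are averaged inhibition values of TYRO3 kinase activity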
T2 sequence (whole entry): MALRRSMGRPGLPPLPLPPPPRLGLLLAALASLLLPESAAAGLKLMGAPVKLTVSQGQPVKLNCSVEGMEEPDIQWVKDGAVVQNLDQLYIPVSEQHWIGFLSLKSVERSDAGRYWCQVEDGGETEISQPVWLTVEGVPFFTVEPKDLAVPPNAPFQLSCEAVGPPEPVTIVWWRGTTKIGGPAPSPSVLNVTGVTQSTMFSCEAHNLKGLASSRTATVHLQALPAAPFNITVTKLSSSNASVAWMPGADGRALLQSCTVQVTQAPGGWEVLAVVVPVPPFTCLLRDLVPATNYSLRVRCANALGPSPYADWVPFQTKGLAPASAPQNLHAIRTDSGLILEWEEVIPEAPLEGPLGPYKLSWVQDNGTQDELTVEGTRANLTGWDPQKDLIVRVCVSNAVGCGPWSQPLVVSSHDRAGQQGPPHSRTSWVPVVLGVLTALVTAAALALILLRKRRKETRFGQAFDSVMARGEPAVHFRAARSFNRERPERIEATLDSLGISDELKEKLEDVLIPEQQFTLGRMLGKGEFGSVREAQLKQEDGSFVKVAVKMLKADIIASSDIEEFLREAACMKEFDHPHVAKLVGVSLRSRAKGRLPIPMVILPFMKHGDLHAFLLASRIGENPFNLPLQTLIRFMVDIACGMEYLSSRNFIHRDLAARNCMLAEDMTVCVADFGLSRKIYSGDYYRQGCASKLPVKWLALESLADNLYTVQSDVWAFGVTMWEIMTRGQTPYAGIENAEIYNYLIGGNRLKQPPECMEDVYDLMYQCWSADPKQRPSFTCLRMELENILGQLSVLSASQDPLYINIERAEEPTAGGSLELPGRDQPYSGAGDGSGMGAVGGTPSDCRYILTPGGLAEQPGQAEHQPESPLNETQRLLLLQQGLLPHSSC

Sequence of Tyrosine-protein kinase Fer (Homo sapiens) (P16591 whole entry, looked up): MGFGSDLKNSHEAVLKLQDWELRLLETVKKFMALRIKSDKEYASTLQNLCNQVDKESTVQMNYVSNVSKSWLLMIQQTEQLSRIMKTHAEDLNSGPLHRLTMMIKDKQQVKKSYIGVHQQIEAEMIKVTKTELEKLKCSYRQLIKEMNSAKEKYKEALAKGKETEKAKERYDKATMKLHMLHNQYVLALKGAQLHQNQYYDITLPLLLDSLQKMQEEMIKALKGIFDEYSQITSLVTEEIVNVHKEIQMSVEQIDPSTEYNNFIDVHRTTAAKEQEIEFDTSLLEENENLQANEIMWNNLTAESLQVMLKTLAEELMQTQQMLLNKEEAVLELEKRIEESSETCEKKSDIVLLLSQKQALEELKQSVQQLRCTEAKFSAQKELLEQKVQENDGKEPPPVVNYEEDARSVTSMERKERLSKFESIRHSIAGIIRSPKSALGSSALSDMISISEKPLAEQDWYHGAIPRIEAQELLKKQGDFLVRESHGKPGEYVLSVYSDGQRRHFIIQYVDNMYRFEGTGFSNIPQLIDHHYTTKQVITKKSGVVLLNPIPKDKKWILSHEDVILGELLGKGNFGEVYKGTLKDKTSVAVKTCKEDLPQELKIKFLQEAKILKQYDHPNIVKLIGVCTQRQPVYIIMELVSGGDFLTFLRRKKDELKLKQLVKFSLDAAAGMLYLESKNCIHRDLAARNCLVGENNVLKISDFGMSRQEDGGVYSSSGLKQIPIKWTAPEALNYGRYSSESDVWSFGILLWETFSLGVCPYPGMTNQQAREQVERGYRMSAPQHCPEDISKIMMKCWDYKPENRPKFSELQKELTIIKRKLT

SMILES | inhibition [1] [%] | inhibition [2] [%] | inhibition [3] [%] | inhibition [4] [%] | inhibition [5] [%] | inhibition [6] [%] | inhibition [7] [%] | inhibition [8] [%] | inhibition [9] [%] | inhibition [10] [%] | inhibition [11] [%] | inhibition [12] [%] | inhibition [13] [%] | inhibition [14] [%] | inhibition [15] [%] | inhibition [16] [%] | inhibition [17] [%] | inhibition [18] [%] | inhibition [19] [%] | inhibition [20] [%]
O=C1NC(=O)C(N2CCc3ccccc32)=C1c1ccc(Cl)cc1 | 6.71 | 4.08 | 7.35 | 5.27 | 13 | 6.84 | 14 | 8.07 | 11.6 | -1.04 | 1.44 | 2.39 | 8.07 | 1.82 | 5.14 | 2.06 | 5.05 | -2.14 | -4.27 | 3.4
c1cnn2ncc(-c3ccnc(Nc4ccc5c(c4)OCCO5)n3)c2c1 | 43.7 | 10.5 | 48 | 5.77 | 5.22 | 6.35 | 15.9 | 6.39 | 15.7 | -0.77 | 4.77 | 4.29 | 14.5 | 8.17 | 20.5 | 29.5 | 75.7 | 9.31 | 12.8 | 5.88
COC(=O)Nc1nc2cc(Oc3cccc(NC(=O)Nc4cc(C(F)(F)F)ccc4F)c3)ccc2[nH]1 | 1.61 | -0.51 | 0.56 | -2.84 | 0 | -1.71 | 2.62 | 0.57 | 1.54 | -1.4 | 0.74 | 1.17 | 3.3 | 2.97 | 25.7 | -3.12 | 3.93 | 1.62 | 1.94 | -1.36
NCc1ccc(-c2nc(-c3ccc(Cl)c(O)c3)c(-c3ccncc3)[nH]2)cc1 | 2.5 | 0.2 | 1.79 | -0.32 | 1.38 | -0.38 | 6.76 | 0.23 | 5.11 | -5.87 | 2.75 | 4.3 | 32.8 | 19.8 | 70.6 | -0.2 | 3.28 | 2.87 | -1.84 | 0.69
COc1cc(C)c(NC(=O)CN(C)C)cc1Nc1nc(Nc2cccc(F)c2C(N)=O)c2cc[nH]c2n1 | 86.8 | 76.1 | 89 | 0.49 | 1.43 | 0.12 | 4.39 | 2.37 | 1.03 | -1.04 | 1.48 | 0.83 | 2.7 | 2.27 | 0.42 | 1.69 | 4.08 | -5.02 | -1.61 | 2.82
O=C1NC(=O)C(c2ccc(Cl)cc2)=C1Nc1ccc(Cl)c(C(=O)O)c1 | 1.58 | -3.1 | -3 | -0.91 | 2.2 | -2.69 | 2.13 | 1.31 | 2.66 | -0.4 | 1.95 | 0.15 | 2.1 | 0.79 | 2.99 | -0.57 | 1.93 | -7.38 | 0.43 | -0.81
COc1cc2c(cc1Nc1nc(N3CCc4ccccc43)c3cc[nH]c3n1)N(C(=O)CN(C)C)CC2 | 85.2 | 39.9 | 62.3 | 2.98 | -1.36 | 0.56 | 6.55 | 3.52 | 0.84 | -1.03 | 0.78 | -0.2 | 3.44 | 1.49 | 2.02 | 0.56 | -1.35 | -2.55 | -2.82 | 1.61
CS(=O)(=O)CCNCc1ccc(-c2ccc3ncnc(Nc4ccc(OCc5ccccc5)c(Cl)c4)c3c2)o1 | 10.4 | 0.53 | 0.08 | 0.78 | 3.71 | 0.57 | 5.46 | 2.05 | 4.98 | -0.26 | 0.28 | 2.49 | 11.5 | -0.51 | 0.52 | 1.48 | 2.75 | -3.65 | 1.7 | 0.02
Nc1ncnc2occ(-c3ccc(NC(=O)Nc4cc(C(F)(F)F)cc(C(F)(F)F)c4)cc3)c12 | 22 | 1.31 | 4.84 | 9.08 | 43.7 | 23.3 | 68.8 | 10.8 | 52.8 | 3.02 | 9.49 | 1.01 | 15.9 | 23.4 | 73.9 | 19 | 78.3 | 12.8 | -5.22 | 2.97
